Screening data as filed in PubChem BioAssay.
Rows were chosen to be rich in hits. Some 2.5% of all compounds tested hit in one or more screens of this group.
TMEM16A act – mouse TMEM16A channel activation, primary screen; Q8BHY3; HEK293 TMEM16A/YFP-H148Q/I152L, iodide quench fluorescence; active compounds read low; B-score at 10 µM; hit rate 0.3% among 340,000; AID 623877;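 active means fluorescence-ratio B-score plate-corrected deviation score at least 3 library SD below zero, with starting fluorescence score within 5 deviations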;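 further: channel opened by trigger with iodide after compound preincubation; score built on the fluorescence ratio of max minus min over baseline; more negative score means more quench and so TMEM16A activation or potentiation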
Target sequence (Q8BHY3 whole entry, looked up): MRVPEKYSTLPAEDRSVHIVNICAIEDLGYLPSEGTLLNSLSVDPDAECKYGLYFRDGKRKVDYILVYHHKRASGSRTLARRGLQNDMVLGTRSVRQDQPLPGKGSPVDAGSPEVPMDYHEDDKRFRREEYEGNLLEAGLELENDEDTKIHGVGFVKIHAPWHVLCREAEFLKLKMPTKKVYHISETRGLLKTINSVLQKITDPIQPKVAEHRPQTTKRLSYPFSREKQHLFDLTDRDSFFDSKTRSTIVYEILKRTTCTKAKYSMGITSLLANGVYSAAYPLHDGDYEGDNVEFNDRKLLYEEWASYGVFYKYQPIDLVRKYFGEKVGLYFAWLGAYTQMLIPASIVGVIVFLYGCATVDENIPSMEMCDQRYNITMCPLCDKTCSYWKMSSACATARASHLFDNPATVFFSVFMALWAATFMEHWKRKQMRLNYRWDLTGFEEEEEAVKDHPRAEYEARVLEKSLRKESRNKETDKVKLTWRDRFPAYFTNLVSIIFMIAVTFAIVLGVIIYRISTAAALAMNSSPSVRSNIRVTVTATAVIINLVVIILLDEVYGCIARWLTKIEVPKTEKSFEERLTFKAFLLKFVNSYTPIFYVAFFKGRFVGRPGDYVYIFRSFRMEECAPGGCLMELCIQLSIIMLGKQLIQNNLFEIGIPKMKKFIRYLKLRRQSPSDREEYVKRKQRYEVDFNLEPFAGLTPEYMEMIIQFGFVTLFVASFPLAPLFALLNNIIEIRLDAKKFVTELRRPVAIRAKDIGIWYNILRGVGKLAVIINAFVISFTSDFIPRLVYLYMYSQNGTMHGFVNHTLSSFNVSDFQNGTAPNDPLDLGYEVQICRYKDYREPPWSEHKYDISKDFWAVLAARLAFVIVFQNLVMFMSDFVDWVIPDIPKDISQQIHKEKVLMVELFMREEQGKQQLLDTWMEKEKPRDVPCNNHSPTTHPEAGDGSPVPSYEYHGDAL
697 NFkB inh – lowers PMA/ionomycin-induced NF-kB signal in 697 B cells | 697 B-cell NF-kB luciferase reporter, 16 h | inhibition, % at 4 µM | hit rate 0.33% among 330,000 | AID 435022; in the data active means inhibition above about 35%
ANO1 block – blocks the mouse calcium-activated chloride channel TMEM16A. hit rate 1.2% among 310,000. normalized B-score (activity score, 25-100; higher = stronger inhibition) at 10 µM. HEK293 TMEM16A/YFP iodide influx fluorescence, ionomycin. Q8BHY3;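 active means ratio plate-corrected score three or more library SD toward inhibition, starting fluorescence score within five deviations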;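 further: score derived from kinetic fluorescence span divided by baseline fluorescence per well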
aSyn 5UTR inh – MLPCN primary screen, SNCA 5' untranslated region. alpha-synuclein 5'UTR reporter, inhibitor activity. inhibition, % (tested at 7.5 µM). hit rate 0.82% among 300,000. AID 1813; in the data active means inhibition above about 60%; inconclusive means no clear call, values can overlap the other calls;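 further: H4 neuroglioblastoma cells stably carrying SNCA 5'UTR luciferase fusion; 0% = DMSO wells and 100% = positive control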
Jurkat NFkB inh – lowers PMA/ionomycin-induced NF-kB signal in Jurkat cells; PMA/ionomycin-induced NF-kB luciferase reporter, luminescence; inhibition, % at 4 µM; hit rate 0.53% among 330,000; AID 435003; in the data active means inhibition above about 50%
KLF5 inhibitor – inhibitors of KLF5 expression. inhibition, % at 5 µM. hit rate 0.23% among 290,000. DLD-1 KLF5 promoter-luciferase reporter, luminescence;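 active means inhibition above a per-plate limit of that plate's mean compound inhibition plus 3 SD, cut at about 60% in these data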;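 further: 0% = DMSO wells and 100% = LY294002 at 200 µM; higher means less KLF5 promoter-driven luciferase light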
Jurkat NFkB conf – lowers PMA/ionomycin-induced NF-kB signal in Jurkat cells; shares compounds with Jurkat NFkB inh; Jurkat NF-kB luciferase, 16 h; inhibition, % at 4 µM; hit rate 27% among 2,700;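 active means inhibition reaching about 45% at 4 µM in either replicate, limit read from the data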;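 further: plate controls were PMA/ionomycin stimulated DMSO wells for no effect and unstimulated DMSO wells for full effect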
An asterisk follows results filed as active; i = inactive; ? = inconclusive; . = not tested or not shown.

SMILES	TMEM16A act	697 NFkB inh	ANO1 block	aSyn 5UTR inh	Jurkat NFkB inh	KLF5 inhibitor	Jurkat NFkB conf
CCCSc1ccc([C@H]2N[C@@](C)(C(=O)OC)[C@H]3C(=O)N(C)C(=O)[C@@H]23)cc1	i	12	i	3	25	.	.
Cc1cccnc1NC(=O)c1cccc(NC(=O)CC2SC(N3CCCCC3)=NC2=O)c1 (configuration not stated)	i	-15	.	.	10	.	.
Cc1ccc(NC(=O)CCC(=O)NNC(=S)Nc2ccccc2)c(C)c1	i	-41	i	10	-1	1	.
O=C(Nc1ccncc1)C1CCCN(S(=O)(=O)c2cccc3cccnc23)C1 (configuration not stated)	i	-84	i	27	63*	47	48
COc1ccc(S(=O)(=O)N2CCCC2CNC(=O)C(=O)NCCc2ccccc2)cc1 (configuration not stated)	i	-32	i	-48	54*	.	29
CN(CC(=O)Nc1c(Cl)cccc1Cl)C(=O)Cc1cccs1	i	10	.	.	-5	.	.
COc1ccc(CCNS(=O)(=O)c2ccc(N3CCCC3=O)cc2)cc1	i	-15	i	-19	0	-42	.
Cc1ccc(C(=O)Nc2cccc(NC(=O)c3ccc(C)c([N+](=O)[O-])c3)n2)cc1[N+](=O)[O-]	i	-5	i	-8	1	-87	.
CSc1nnc(N2C(=O)C(O)=C(C(=O)c3ccco3)C2c2cccc(Cl)c2)s1 (configuration not stated)	i	.	i	-9	.	-36	.
CC(C)CC(=O)Nc1ccc2nn(-c3ccccc3)nc2c1	i	-158	i	-178	-183	-207	-112
COC(=O)c1c(-c2ccc(SC)cc2)sc2ccc(OC)cc12	i	-166	.	.	-153	.	-90
Clc1ccc2nc(-c3ccc(Br)s3)cn2c1	i	-151	i	-26	-179	-88	-100
Cc1cc(C)c(C#N)c(SCc2nnc(-c3ccccc3[N+](=O)[O-])o2)n1	i	-222	i	19	-184	-152	-124
CSc1cccc(NC(=O)CNS(=O)(=O)c2ccccc2)c1	i	-14	i	-6	-1	-18	.
CCC1(CC)Cc2ccccc2C(=O)N1	i	18	i	-6	-2	-22	.
O=C(O)c1ccc(/C=C2\SC(=S)N(NC(=O)c3ccccc3[N+](=O)[O-])C2=O)cc1	i	-17	i	-3	-10	-24	.
CCCCn1nc(C(=O)NC2CCCCCC2)c2ccccc2c1=O	i	2	.	.	3	.	.
N#C/C(=C\c1ccc(OCc2ccc(C(=O)O)cc2)cc1)C(=O)N1CCOCC1	i	-25	i	93*	66*	40	60*
COC(=O)CSc1nc2cc(OC)ccc2cc1C#N	i	-137	i	-133	-166	-152	-94
COc1cc2c(cc1O)CC[C@@H]1[C@@H]2CC[C@]2(C)[C@@H](O)CC[C@@H]12	i	-43	i	75*	61*	57	54*
COC(=O)C1(Cc2cc(-c3cccc(Br)c3)no2)CCN(C(=O)OC(C)(C)C)CC1	i	-12	i	-24	-6	5	.
CCc1noc(C)c1C(=O)N(CC(C)C)c1c(N)n(Cc2ccccc2)c(=O)[nH]c1=O	i	12	.	.	6	.	.
Clc1ccc(-c2nnnn2-c2ccc(Cl)cc2)cc1	i	-8	i	5	-6	-14	.
O=C(N/N=C/c1c(O)ccc2ccccc12)c1cccc(C(F)(F)F)c1	i	-40	i	111*	52*	18	74*
Clc1ccc(CSc2nncn2-c2ccc3c(c2)OCCO3)cc1	i	-46	i	66*	58*	2	44
SMILES	TMEM16A act	697 NFkB inh	ANO1 block	aSyn 5UTR inh	Jurkat NFkB inh	KLF5 inhibitor	Jurkat NFkB conf
O=C(NCc1cccnc1)c1ccc(COc2ccccc2Br)o1	i	1	i	39	72*	-2	-5
CCOC(=O)C1CCN(S(=O)(=O)c2c(Cl)ccc3nonc23)CC1	i	-2	i	-309	72*	60	40
CCOc1ccc(OCc2cccc(C(=O)N3CCOCC3)c2)cc1	i	23	i	102*	53*	35	30
CC(C)(C)c1ccc(C(=O)Nc2ccc(Cl)cc2)cc1	i	-188	i	-110	-161	-93	-116
Cc1ccc(Cl)cc1N(C)C(=O)Cn1ncc2c([nH]c3ccccc32)c1=O	i	6	i	27	1	-13	.
C(=C\c1nc(-c2ccccc2)no1)/c1ccccc1	i	-202	i	-154	-152	-61	-82
O=C(Nc1ccc(Cl)cc1Cl)c1cc2ccccc2o1	i	-221	i	-110	-154	-189	-123
